Records with an inconclusive call do not appear. Activity calls are given as the source filed them. Calls come from the whole dose curve; as a rule, active = well fitted curve in the direction sought with a large enough effect; inconclusive = small, poorly fitted or top-dose-only effect, or another doubt; inactive = no such curve, though single readings can be large; an effect the other way counts as inactive or inconclusive.
Key:
[1] = Primary qHTS for inhibitors of nuclear receptor binding SET domain protein 2 (NSD2) in an RCH-ACV wild type WT cells (2C) (AID 1645877); note: nearly all actives have a fitted effect of over 70% in size; for activity change, negative = cell killing: % is set by controls: 0 for no effect and ±100 for the full control effect
[2] = target: Glutathione peroxidase 1 (Homo sapiens) (UniProt P07203); test: Primary qHTS Assay for Inhibitors of Recombinant Selenoprotein Glutathione Peroxidase 1 (GPX1) (AID 1845191); note: nearly all actives have a fitted effect of over 65% in size; note: potency is the fitted concentration of half-maximal effect; for activity, negative = inhibition: % is set by controls: 0 for no effect and ±100 for the full control effect
Glutathione peroxidase 1 (Homo sapiens), sequence (P07203 whole entry, looked up): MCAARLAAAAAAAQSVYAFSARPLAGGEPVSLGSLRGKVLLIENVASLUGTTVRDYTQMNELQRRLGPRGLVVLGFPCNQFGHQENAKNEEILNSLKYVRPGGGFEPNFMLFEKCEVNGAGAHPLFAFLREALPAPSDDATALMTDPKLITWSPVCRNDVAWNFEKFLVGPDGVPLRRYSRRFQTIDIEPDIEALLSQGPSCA
Procedure, shortened: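 GR-coupled readout: NADPH consumption tracked by fluorescence, ex 340/em 450 nm, at t=0 and after 15 min at RT. Final mix 10 nM GPX1, 1 mM GSH, 0.5 mM CHP, 0.5 mM NADPH, 100 nM GR, 0.01% BSA, following 30 min enzyme–compound preincubation.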

[3] = target: Phospholipid hydroperoxide glutathione peroxidase GPX4 (Homo sapiens) (UniProt P36969); test: Primary qHTS Assay for Inhibitors of Recombinant Selenoprotein Glutathione Peroxidase 4 (GPX4) (AID 1845192); note: nearly all actives have a fitted effect of over 65% in size; note: potency is the fitted concentration of half-maximal effect; for activity change, negative = inhibition: series mostly up to about 50 µM; % is set by controls: 0 for no effect and ±100 for the full control effect
Phospholipid hydroperoxide glutathione peroxidase GPX4 (Homo sapiens), sequence (P36969 whole entry, looked up): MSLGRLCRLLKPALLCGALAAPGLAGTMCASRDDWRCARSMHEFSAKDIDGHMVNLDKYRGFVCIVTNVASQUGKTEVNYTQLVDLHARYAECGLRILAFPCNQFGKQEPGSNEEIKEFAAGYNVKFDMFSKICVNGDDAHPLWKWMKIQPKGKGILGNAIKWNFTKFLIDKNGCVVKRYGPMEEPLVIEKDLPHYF
Procedure, shortened: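 Steps: GPX4 plus compound, 30 min RT; add GR/GSH/NADPH master mix; start with cumene hydroperoxide; read 340/450 nm fluorescence at 0 and 15 min. Finals were 200 nM GPX4, 1 mM GSH, 0.5 mM CHP, 0.5 mM NADPH, 100 nM GR.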

[4] = target: Luciferin 4-monooxygenase (Photinus pyralis) (UniProt P08659); test: Primary firefly luciferase (FLuc) qHTS assay for identification of artifact compounds. (AID 1845220); note: nearly all actives have a fitted effect of over 60% in size;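 for activity change, negative = inhibition: series mostly up to about 54 µM; plate controls were DMSO vehicle for no effect and no enzyme for full effect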
Procedure, shortened: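 Titrated compounds were incubated 15 min at RT, protected from light, with luciferin and ATP at 10 uM; reaction started with 10 nM FLuc, luminescence imaged at 5 min, and concentration-response fitted by Hill equation.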

[5] = Primary fluorescence-based thiol-reactive (MSTI) qHTS assay for identification of artifact compounds. (AID 1845221); note: nearly all actives have a fitted effect of over 65% in size; note: potency is the fitted concentration of half-maximal effect;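 for activity change, negative = thiol reactive: series mostly up to about 54 µM; thiol-reactive compounds lower the probe fluorescence signal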
Procedure, shortened: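 First, 4 uM MSTI in 2% DMSO/PBS pH 7.4 was dispensed; next, compounds were added; then plates sat 1 h at room temperature without light. Finally, emission at 598 nm was recorded.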

[6] = system: Nanoluciferase (engineered Oplophorus gracilirostris luciferase); test: Primary Nanoluciferase (NLuc) qHTS assay for identification of artifact compounds. (AID 1845222);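 note: NLuc secreted into diluted conditioned medium of S16 cells; series mostly up to about 54 µM; 0% = DMSO and -100% = no enzyme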
Procedure, shortened: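 qHTS format, against NLuc in S16 cell-conditioned medium. Nano-Glo substrate 1:100 was added after 15 min at room temperature. Luminescence was taken after a further 5 min.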

[7] = Primary redox qHTS assay for identification of artifact compounds. (AID 1845223);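 note: 0% = DMSO and 100% = reference compound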
Procedure, shortened: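 Redox-cycling detection via DTT (250 uM final) oxidation coupled to Amplex Red (25 uM)/HRP (250 mU/mL) in HBSS. 15 min preincubation plus 30 min after DTT, room temperature. Ex/Em 525/598 nm; 4-parameter Hill fit against DMSO and 10 uM DA3003.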

CC1(C)CCCC2(C)C=C(C(=O)O)C(O)CC12 (stereo not given)
inactive: Potency [1] | Potency [2] | Potency [3] | Potency [4] | Potency [5] | Potency [6] | Potency [7]

Cc1cc(C(=O)N2CCCCc3ccccc32)ccc1CNC(=O)N1CCC[C@H]1C(=O)N(C)C
inactive: Potency [1] | Potency [2] | Potency [3] | Potency [4] | Potency [5] | Potency [6] | Potency [7]

COc1cc2occc2c(O[C@@H]2O[C@H](CO)[C@@H](O)[C@H](O)[C@H]2O)c1CCC(=O)O
active: Potency [2] 11.1 µM | Potency [3] 11.1 µM | Potency [5] 5.19 µM
inactive: Potency [1] | Potency [4] | Potency [6] | Potency [7]

Cc1ccc(NC(=O)C(=O)NC2CC(C)(C)NC(C)(C)C2)cc1
inactive: Potency [1] | Potency [2] | Potency [3] | Potency [4] | Potency [5] | Potency [6] | Potency [7]

O=C1NC2CCc3nc4ccccc4c(=O)n3C2=Nc2ccccc21 (stereo not given)
inactive: Potency [1] | Potency [2] | Potency [3] | Potency [4] | Potency [5] | Potency [6] | Potency [7]

C[C@@H]1O[C@@H](OC[C@H]2O[C@@H](Oc3cc(O)cc4c3C(=O)C(O)(Cc3ccc(O)cc3)O4)[C@H](O)[C@@H](O)[C@@H]2O)[C@H](O)[C@H](O)[C@H]1O (stereo not given in full)
inactive: Potency [1] | Potency [2] | Potency [3] | Potency [4] | Potency [5] | Potency [6] | Potency [7]

CC1(C)CC2=C3C=CC4C5(C)CCC(O)C(C)(C)C5CCC4(C)C3(C)CCC2(C)C(O)C1 (stereo not given)
inactive: Potency [1] | Potency [2] | Potency [3] | Potency [4] | Potency [6] | Potency [7]
active: Potency [5] 11.6 µM

C[C@@H]1O[C@@H](O[C@@H]2[C@@H](O)[C@H](O[C@H]3CC[C@@]4(C)C(CC[C@]5(C)C4CC=C4[C@@H]6CC(C)(C)CC[C@]6(C(=O)O[C@@H]6O[C@H](CO)[C@@H](O)[C@H](O)[C@H]6O)CC[C@]45C)C3(C)C)O[C@H](C(=O)O)[C@H]2O)[C@H](O)[C@H](O)[C@H]1O (stereo not given in full)
inactive: activity change, negative = cell killing [1] -14.9% [at 9.23 µM] | Potency [2] | Potency [3] | activity change, negative = inhibition [4] 0.705% [at 11.6 µM] | activity change, negative = thiol reactive [5] 312% [at 11.5 µM] | activity, negative = inhibition [6] 2.86% [at 11.6 µM] | redox activity (% of DA3003) [7] 12.9% [at 11.5 µM]

C[C@H](C/C=C/C(C)(C)O)[C@H]1CC[C@@]2(C)[C@@H]3[C@@H](O[C@@H]4O[C@H](CO)[C@@H](O)[C@H](O)[C@H]4O)C=C4C(CC[C@H](O)C4(C)C)[C@]3(C=O)CC[C@]12C (stereo not given in full)
inactive: Potency [1] | Potency [2] | Potency [3] | Potency [4] | Potency [5] | Potency [6] | Potency [7]

C/C=C(\C)C(=O)O[C@@H]1CC2[C@@H](CC=C3C[C@@H](O[C@H]4C[C@H](OC)[C@H](O[C@H]5C[C@H](OC)[C@H](O[C@@H]6O[C@H](C)[C@@H](O[C@H]7C[C@H](OC)[C@H](O[C@@H]8O[C@H](CO)[C@@H](O)[C@H](O)[C@H]8O)[C@@H](C)O7)[C@H](OC)[C@H]6O)[C@@H](C)O5)[C@@H](C)O4)CC[C@@]32C)[C@@]2(O)CC[C@H](C(C)=O)[C@@]12C (stereo not given in full)
inactive: activity change, negative = cell killing [1] -12.6% [at 9.23 µM] | outcome [2] inactive [at 9.52 µM] | activity change, negative = inhibition [3] -6.94% [at 9.73 µM] | outcome [4] inactive [at 11.6 µM] | activity change, negative = thiol reactive [5] 14.5% [at 11.5 µM] | activity, negative = inhibition [6] 2.98% [at 11.6 µM] | redox activity (% of DA3003) [7] -4.24% [at 11.5 µM]

Reference: PubChem BioAssay (NCATS)
